For nine compounds, growth inhibition results are on record in PubChem BioAssay (NCI).

Test [1] can be described thus: NCI Yeast Anticancer Drug Screen. Data for the rad50 strain (AID 155).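 Also: 0% = growth of vehicle-only cultures of the same strain.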 As to conditions: S. cerevisiae rad50 strain growth inhibition, active compounds read high. A digest of the protocol:
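Relative growth inhibition (compound vs vehicle) was measured in yeast with a defined repair-gene alteration.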

A short description of test [2]: NCI Yeast Anticancer Drug Screen. Data for the mec2-1 strain (AID 157). As to conditions: S. cerevisiae mec2-1 strain, active compounds read high. The procedure, abridged: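 Cells of the genetically defined mec2-1 yeast strain are incubated with test compound. Inhibition of growth is calculated against vehicle-treated controls.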
Test [3] can be described thus: NCI Yeast Anticancer Drug Screen. Data for the sgs1 mgt1 strain (AID 161).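 Also: 0% = growth of cultures given vehicle only.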 The following applies: S. cerevisiae sgs1 mgt1 strain, active compounds read high. A digest of the protocol:
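Read-out: growth inhibition vs vehicle controls. Cells: mutant yeast strain deficient in DNA damage repair.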

Test [4] in a line: NCI Yeast Anticancer Drug Screen. Data for the cln2 rad14 strain (AID 165).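 Also: 0% = growth equal to vehicle treated cultures.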 As to conditions: S. cerevisiae cln2 rad14 strain, active compounds read high. A digest of the protocol:
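The screen exposed genetically defined yeast (cln2 rad14) to test compounds and scored growth inhibition relative to vehicle-treated controls.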

A short description of test [5]: NCI Yeast Anticancer Drug Screen. Data for the bub3 strain (AID 167). The following applies: S. cerevisiae bub3 mutant strain, active compounds read high. A digest of the protocol: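 Screening used yeast with an engineered genetic alteration affecting cell cycle control. Compound-exposed cultures were compared with vehicle cultures, and reduced growth was taken as inhibition.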

Test [6] is described as follows: NCI Yeast Anticancer Drug Screen. Data for the mlh1 rad18 strain (AID 175). The following applies: S. cerevisiae mlh1 rad18 strain growth inhibition, active compounds read high. The procedure, abridged:
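Compound-treated yeast growth, normalised to vehicle controls. Strain bears defined DNA repair mutations.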

[7] abbreviates: at 5.0 µM (retest, dose inferred, filed as 0.5).
Setting [8] is: at 50.0 µM (retest, dose inferred, filed as 5.0).

SMILES strings stand for the structures. This is part of a sample that, as a whole, favours compounds with a hit. Of some 79,000 tested, about 15% had one in any assay. A number with no mark means an inactive call. Calls of active or inactive are those of the source. Rule as the data show it: active = growth inhibition above about 70%; inactive = the rest.

In the case of `CCCCOc1ccc(CN2CCOC2=O)cc1`, the growth inhibition is 3% in test [1] (setting [7]); 8% in test [1] (setting [8]); 38.6% in test [1] (at 50.0 µM); 7% in test [2] (setting [7]); 12% in test [2] (setting [8]); 17.8% in test [2] (at 50.0 µM). Also, the growth inhibition was 4% in test [3] (setting [7]); 4% in test [3] (setting [8]); 10.6% in test [3] (at 50.0 µM); 5% in test [4] (setting [7]); 9% in test [4] (setting [8]); 28.3% in test [4] (at 50.0 µM). The growth inhibition is 7% in test [5] (setting [7]); 7% in test [5] (setting [8]); 6.3% in test [5] (at 50.0 µM); 0% in test [6] (setting [7]); 3% in test [6] (setting [8]); 55.4% in test [6] (at 50.0 µM).

For `CCCCCCCCCCCC(=O)OCCCCC`, the growth inhibition in test [1] (setting [7]) is -5%; in test [1] (setting [8]), 0%; in test [1] (at 50.0 µM), 74.8% (active); in test [2] (setting [7]), -1%; in test [2] (setting [8]), 1%; in test [2] (at 50.0 µM), 87.3% (active). The growth inhibition in test [3] (setting [7]) is -3%; in test [3] (setting [8]), 3%; in test [3] (at 50.0 µM) it was 65.8%; in test [4] (setting [7]) it was -1%; in test [4] (setting [8]) it was -4%; in test [4] (at 50.0 µM), -2.5%. The growth inhibition in test [5] (setting [7]) is -2%; in test [5] (setting [8]) it was -4%; in test [5] (at 50.0 µM), 80.6% (active); in test [6] (setting [7]), -8%; in test [6] (setting [8]), 0%; in test [6] (at 50.0 µM) it was 87.7% (active).

Regarding `CO[C@H]1CC[C@@]2(C)C(=CC[C@H]3[C@@H]4C[C@H](OC(C)=O)C[C@@]4(C)CC[C@@H]32)C1`, the growth inhibition in test [1] (setting [7]) was 4%; in test [1] (setting [8]), 43%; in test [1] (at 50.0 µM) it was 26.4%; in test [2] (setting [7]) it was 2%; in test [2] (setting [8]), 26%; in test [2] (at 50.0 µM), 17.8%. Also, the growth inhibition in test [3] (setting [7]) was 1%; in test [3] (setting [8]), 24%; in test [3] (at 50.0 µM), 38.3%; in test [4] (setting [7]), 2%; in test [4] (setting [8]), 28%; in test [4] (at 50.0 µM) it was 86.7% (active). Moreover, the growth inhibition in test [5] (setting [7]) was 1%; in test [5] (setting [8]), 19%; in test [5] (at 50.0 µM), 13.3%; in test [6] (setting [7]), 0%; in test [6] (setting [8]) it was 23%; in test [6] (at 50.0 µM) it was 34.9%.

With `COc1ccc2c(c1)CCc1c(-c3noc4c3CCc3cc(OC)ccc3-4)noc1-2`, the growth inhibition in test [1] (setting [7]) is -7%; in test [1] (setting [8]), -15%; in test [1] (at 50.0 µM), 9.65%; in test [2] (setting [7]) it was 5%; in test [2] (setting [8]), 19%; in test [2] (at 50.0 µM), 19%. For the same compound, the growth inhibition in test [3] (setting [7]) is 4%; in test [3] (setting [8]) it was -2%; in test [3] (at 50.0 µM), -0.9%; in test [4] (setting [7]) it was 11%; in test [4] (setting [8]) it was 9%; in test [4] (at 50.0 µM) it was 53.5%. For the same compound, the growth inhibition in test [5] (setting [7]) is -2%; in test [5] (setting [8]), 2%; in test [5] (at 50.0 µM), -7.75%; in test [6] (setting [7]) it was -2%; in test [6] (setting [8]), 10%; in test [6] (at 50.0 µM) it was 54.2%.

For the compound `OCC1CCc2[nH]c3ccccc3c2C1` (configuration not stated), the growth inhibition in test [1] (setting [7]) is -159%; in test [1] (setting [8]), -160%; in test [1] (at 50.0 µM), -7.95%; in test [2] (setting [7]), -53%; in test [2] (setting [8]) it was -59%; in test [2] (at 50.0 µM), -6.55%. For the same compound, the growth inhibition is -67% in test [3] (setting [7]); -68% in test [3] (setting [8]); -4.2% in test [3] (at 50.0 µM); -56% in test [4] (setting [7]); -76% in test [4] (setting [8]); 30.9% in test [4] (at 50.0 µM). Moreover, the growth inhibition is -65% in test [5] (setting [7]); -58% in test [5] (setting [8]); 12% in test [5] (at 50.0 µM); -128% in test [6] (setting [7]); -123% in test [6] (setting [8]); 3.5% in test [6] (at 50.0 µM).

As for `N/C(=N\OC(=O)Nc1ccccc1)c1ccccc1`, the growth inhibition in test [1] (setting [7]) is 7%; in test [1] (setting [8]), 51%; in test [1] (at 50.0 µM) it was 42.1%; in test [2] (setting [7]), 8%; in test [2] (setting [8]) it was 40%; in test [2] (at 50.0 µM) it was 33%. Also, the growth inhibition in test [3] (setting [7]) is 13%; in test [3] (setting [8]), 70% (active); in test [3] (at 50.0 µM), 68%; in test [4] (setting [7]), 2%; in test [4] (setting [8]), 38%; in test [4] (at 50.0 µM), 32.2%. Besides, the growth inhibition in test [5] (setting [7]) is -3%; in test [5] (setting [8]) it was 24%; in test [5] (at 50.0 µM) it was 11.7%; in test [6] (setting [7]), 4%; in test [6] (setting [8]), 76% (active); in test [6] (at 50.0 µM), 58.6%.

With `Cc1ccc(NCCNCCO)c2c(=O)c3ccccc3sc12`, the growth inhibition in test [1] (setting [7]) is 27%; in test [1] (setting [8]), 99% (active); in test [1] (at 50.0 µM), 99.5% (active); in test [2] (setting [7]), 9%; in test [2] (setting [8]), 100% (active); in test [2] (at 50.0 µM) it was 99.6% (active). The growth inhibition is 9% in test [3] (setting [7]); 100% (active) in test [3] (setting [8]); 99.2% (active) in test [3] (at 50.0 µM); 8% in test [4] (setting [7]); 99% (active) in test [4] (setting [8]); 99.4% (active) in test [4] (at 50.0 µM). The growth inhibition is 11% in test [5] (setting [7]); 99% (active) in test [5] (setting [8]); 99.5% (active) in test [5] (at 50.0 µM); 25% in test [6] (setting [7]); 99% (active) in test [6] (setting [8]); 99.5% (active) in test [6] (at 50.0 µM).

For the compound `O=C1O/C(=C\c2ccccc2)c2ccccc21`, the growth inhibition in test [1] (setting [7]) is 3%; in test [1] (setting [8]) it was 66%; in test [1] (at 50.0 µM), 46.5%; in test [2] (setting [7]) it was -41%; in test [2] (setting [8]), 20%; in test [2] (at 50.0 µM) it was 37.1%. Moreover, the growth inhibition in test [3] (setting [7]) was 1%; in test [3] (setting [8]), 47%; in test [3] (at 50.0 µM), 47.6%; in test [4] (setting [7]), -4%; in test [4] (setting [8]), -1%; in test [4] (at 50.0 µM), 1.8%. Further, the growth inhibition is 40% in test [5] (setting [7]); 63% in test [5] (setting [8]); 54.5% in test [5] (at 50.0 µM); 2% in test [6] (setting [7]); 50% in test [6] (setting [8]); 68.3% in test [6] (at 50.0 µM).

In the case of `CC(C)c1cc(O)c2c(c1O)C1CC3C(C)(C)CCC[C@]23C(=O)O1` (some centres not stated), the growth inhibition in test [1] (setting [7]) is 1%; in test [1] (setting [8]) it was 49%; in test [1] (at 50.0 µM) it was 92.5% (active); in test [2] (setting [7]), 9%; in test [2] (setting [8]), 82% (active); in test [2] (at 50.0 µM) it was 95% (active). Moreover, the growth inhibition in test [3] (setting [7]) was -5%; in test [3] (setting [8]), 76% (active); in test [3] (at 50.0 µM) it was 92% (active); in test [4] (setting [7]) it was 4%; in test [4] (setting [8]), 61%; in test [4] (at 50.0 µM), 88.2% (active). Also, the growth inhibition in test [5] (setting [7]) was 1%; in test [5] (setting [8]), 64%; in test [5] (at 50.0 µM), 94.7% (active); in test [6] (setting [7]), 3%; in test [6] (setting [8]), 68%; in test [6] (at 50.0 µM), 96.2% (active).
